# From PubChem
# This is one part of a sample in which hits are shown more often than they occur.
# HIV RNase H inh-1: blocks HIV-1 RNase H cleavage of RNA/DNA duplex. P04585. RT-RNase H RNA/DNA duplex cleavage, fluorescence. inhibition, % at 10 µM. 65,000 tested, 1.9% active; in the data active = inhibition above about 50%
# HIV RNase H inh-2: confirmation of HIV-1 reverse transcriptase RNase H inhibitors. shares compounds with HIV RNase H inh-1. Recombinant RT RNase H, fluorescent RNA/DNA duplex cleavage. inhibition, % at 10 µM. 1,000 tested, 39% active; in the data active = inhibition above about 48%; inconclusive = no clear call, values can overlap the other calls
# Hits are given with their value; – = inactive; ? = inconclusive.
SMILES,HIV RNase H inh-1,others
COC(C)(C)[C@]12CC(O)(c3ccccc3)ON1[C@H]1CCCCC1N2O (some centres undefined),–,
N#Cc1c(NC(=O)CSc2nc(N)cc(=O)[nH]2)sc2c1CCCCCC2,–,
O=C(NCc1ccccc1)c1c(O)c2cccc3c2n(c1=O)CCC3,–,
Cn1c(Cc2ccccc2)nnc1SCC(=O)c1ccc(Br)s1,–,
CCC1Oc2ccc(C)cc2N(CC(=O)N(Cc2ccc3c(c2)OCO3)CC2CCCO2)C1=O (centres undefined),–,
CCn1c(C)cc(=S)c2ccccc21,–,
CSc1nc(-c2ccco2)nn1C(=O)c1ccco1,–,
CCOc1ccc(CN2CCNC(=O)C2CC(=O)OC)cc1 (centres undefined),–,
Cc1ccc(CSc2nnc(-c3ccccn3)n2C)cc1,–,
COc1cc(-c2nnc3sc(-c4ccncc4)nn23)cc(OC)c1OC,–,
Cc1nc(N2CCN(C)CC2)c2c(C)c(C(=O)Nc3ccc(F)cc3)sc2n1,–,
CS(=O)(=O)c1ccc2nc(NC(NC(=O)c3ccco3)(C(F)(F)F)C(F)(F)F)sc2c1,–,
CCOC(=O)CCc1c(C)nc(SCC(=O)O)c(C#N)c1C,70,HIV RNase H inh-2=–
N#Cc1c2c(c(-c3ccco3)[nH]c1=O)CCCC2,–,
O=C(COC(=O)c1ccco1)Nc1ccc(Br)cc1,–,
Cc1cc(NC(=O)CCC(=O)N(c2ccccc2)C2(C(=O)NC3CCCCC3)CCCC2)no1,–,
CCn1cc(C(=O)NCc2ccco2)c(=O)c2cc(S(=O)(=O)N3CCC(C)CC3)ccc21,–,
COc1ccc(Cl)cc1N1C(=O)C2CCCN2C1c1sccc1C (centres undefined),–,
O=C(NCC1CCCO1)c1nnc(Cc2ccc(F)cc2)o1 (centres undefined),–,
COc1cc(C2C(C#N)=C(N)Oc3cc(O)ccc32)cc2c1OCO2 (centres undefined),–,
Cc1cc(C)cc(N2CC34C=CC(O3)C(C(=O)OCC(=O)NCc3ccco3)C4C2=O)c1 (centres undefined),–,
COc1ccc(-c2nc(N3CCCC3)[nH]c(=O)c2C#N)cc1,–,
COc1ccc(S(=O)(=O)Nc2cc(C(C)C)c(O)cc2C)cc1,–,
CCOc1ccc(N2Cc3ccccc3C2)cc1,72.5,HIV RNase H inh-2=60.7
CCOC(=O)c1sc(NC(=O)CSc2nc3c(cc2C#N)CCC3)c(C#N)c1C,–,
SMILES,HIV RNase H inh-1,others
O=C1NC(c2ccccn2)Nc2sc3c(c21)CCC3 (centres undefined),–,
O=C(OCCN1C(=O)CCC1=O)c1ccc(S(=O)(=O)N2CCCCC2)cc1,–,
COC(=O)c1ccc2c(c1)NC(=O)C(N1CCCCC1)S2 (centres undefined),–,
CCCCOc1ccc(C2C3CN(C(=O)OCC)CC=C3C(C#N)=C(N)C2(C#N)C#N)cc1OC (centres undefined),84.1,HIV RNase H inh-2=–
O=C(NC1(C(F)(F)F)NC(=O)N(C2CCCC2)C1=O)C1CC1 (centres undefined),–,
Cc1ccsc1C1NC(=O)c2ccccc2N1 (centres undefined),–,
O=C1NCCCC2c3cc(O)c4ccccc4c3OC12N1CCCCC1 (centres undefined),52,HIV RNase H inh-2=–
CCn1cc(C(=O)NCc2ccco2)c(=O)c2cc(S(=O)(=O)N3CCc4ccccc4C3)ccc21,65,HIV RNase H inh-2=63
CCCCN(CCCC)CCNC(=O)Cc1nc2c(c(=O)[nH]c(=O)n2C)n1C,–,
Cc1cc(C(=O)NCc2cccnc2)n(-c2ccccc2)n1,–,
Cc1ccc(-c2noc(CN3C(C)CCCC3C)n2)cc1 (centres undefined),–,
Cc1ccc(Cl)cc1N1CCN(CC(=O)Nc2ccc3[nH]c(=O)[nH]c3c2)CC1,–,
COCCn1c(=S)[nH]c2ccc(N(C)C)cc2c1=O,–,
O=C1C2ON(c3ccc(Br)cc3)C(c3cccnc3)C2C(=O)N1C1CCCCC1 (centres undefined),64,HIV RNase H inh-2=–
CCCCn1c(=O)c(C(=O)NCc2ccncc2)c(O)c2ccccc21,–,
CCn1c(=S)sc2nc(C)sc21,84,HIV RNase H inh-2=–
Cc1ccc(C(=O)NCCCn2ccnc2)o1,–,
CC(OC(=O)c1cc(=O)[nH]c2ccccc12)c1ccccc1 (centres undefined),–,
CCCCSc1nnc(CCCCCNC(=O)OC(C)(C)C)o1,–,
CNC(=O)N(C1=NCC(C)(C)S1)c1ccc(F)c(Cl)c1,–,
CCC(C)c1ccc2oc(-c3ccc(NC(=O)c4ncn[nH]4)cc3)nc2c1 (centres undefined),64.3,HIV RNase H inh-2=71.0
O=C(CCN1CCN(Cc2ccccc2)CC1)Nc1cccc(Cl)c1,–,
O=C(Nc1cccc2nsnc12)C1CC(=O)N(c2ccccc2)C1 (centres undefined),–,
CCOc1ccc(-c2nnn(CC(=O)NCc3ccco3)n2)cc1,–,
O=C(NCc1ccccn1)c1nnc(Cc2ccc(Cl)cc2)o1,–,
SMILES,HIV RNase H inh-1,others
O=C(C1CCCN(c2ncccn2)C1)N1CCc2ccccc21 (centres undefined),–,
COC(=O)c1ccccc1NC(=O)CN1C(=O)C2CCCN2c2ncc(Cl)cc21 (centres undefined),60,HIV RNase H inh-2=?
O=C1CC(c2ccc(F)cc2)CC(O)=C1C=NCCN1CCN(C(=O)Nc2ccccc2)CC1 (centres undefined),–,
N#CC1=C(N)SC2(CCCCC2)SC1c1ccccc1 (centres undefined),59,HIV RNase H inh-2=–
COc1ccc(CCNC2CCN(C)CC2)cc1OC,–,
CC1CCCCN1CC(=O)Nc1sc2c(c1C#N)CCC2 (centres undefined),–,
COc1cc(-c2nn3c(Cc4ccccc4)nnc3s2)cc(OC)c1OC,91,HIV RNase H inh-2=80
COc1ccc(OCC(=O)Nc2cccc(-c3nc4ccccc4o3)c2)cc1,–,
C=CCn1c(N)c(C(=O)NCC2CCCO2)sc1=S (centres undefined),–,
Cc1ccc2c(c1)nnn2C1CCN(CC(=O)Nc2ccc3c(c2)OCCO3)CC1,–,
C=C(C)Cn1c(COc2ccccc2)nnc1SCC(=O)O,–,
CCOC(=O)c1nn(-c2ccccc2C)c(=O)c(C#N)c1C,–,
CCn1c(SCC(=O)Nc2nccs2)nnc1-c1cc2cccc(OC)c2o1,–,
CCCCn1ccnc1C(=O)c1ccc(S(=O)(=O)N(CCOC)CCOC)cc1,–,
COc1cccc2cc(-c3nnc(SCC(=O)NCc4ccccc4)n3C)oc12,–,
CCCCN(C)CCCNC(=O)c1ccc2c(c1)NC(=O)C(N1CCOCC1)S2 (centres undefined),–,
Cc1nc2sc(C(c3ccc(Cl)cc3)N3CCN(c4ccccc4F)CC3)c(O)n2n1 (centres undefined),–,
N#Cc1ccc(OCc2nnc(SCC(=O)N3CCCc4ccccc43)n2-c2ccccc2)cc1,88.4,HIV RNase H inh-2=–
CCOC(=O)c1cccc(NC(=O)CSc2nnc(COc3ccc(Cl)cc3)o2)c1,–,
CC(C)c1nc(N2CCN(C(=O)c3ccccc3)CC2)c(C#N)c2c1COC(C)(C)C2,–,
Nc1c(C(=O)NCC2CCCO2)sc(=S)n1-c1ccccc1 (centres undefined),83.9,HIV RNase H inh-2=?
Cc1ccc2nc(NC(=O)CN(C)S(=O)(=O)c3ccc(Br)s3)sc2c1,–,
O=C(/C=N/O)NCCN1CCCCC1,71.5,HIV RNase H inh-2=–
